Our source for the PBM binding z-score values is the supplement of paper PMC6555819.

Common to all, as to test: PBM binding z-score (relative to random genomic background probes); higher = stronger binding; sequences stand for … in GC…GCGATTGACAGCGTAGAATGAAGG
In test [1] the test system is FXR:RXRa (NR concentration 270 nM, RXRa partner concentration 90 nM). Summed up:
(§1)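 Each nuclear receptor dimer, without ligand, was incubated for 1 h on custom Agilent 4×180K protein-binding microarrays. Binding was detected with antibodies against each partner (one per run), and scanned fluorescence was regression-normalized. The binding z-scores are referenced to random human genomic background probes.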

Test [2] deals with LXRa:RXRa (NR concentration 270 nM, RXRa partner concentration 90 nM). Summed up:
as §1

Test [3] concerns LXRa homodimer (NR concentration 270 nM). Summed up: as §1
Test [4] deals with LXRb:RXRa (NR concentration 270 nM, RXRa partner concentration 90 nM). In short, it runs like this: as §1
Test [5] concerns LXRb homodimer (NR concentration 270 nM). Summed up: as §1
For test [6], the system named is PPARa:RXRa (NR concentration 270 nM, RXRa partner concentration 90 nM). Summed up: as §1
For test [7], the system named is PPARg:RXRa (NR concentration 180 nM, RXRa partner concentration 90 nM). In short, it runs like this: as §1
In test [8] the test system is PPARg:RXRa 270nM:90nM, anti-RXR (NR concentration 270 nM, RXRa partner concentration 90 nM). In short, it runs like this:
as §1

Test [9] has as its system PPARg:RXRa 30nM:10nM, anti-RXR (NR concentration 30 nM, RXRa partner concentration 10 nM). In short, it runs like this: as §1
Test [10] deals with PPARg:RXRa 90nM:30nM, anti-RXR (NR concentration 90 nM, RXRa partner concentration 30 nM). Summed up: as §1
Test [11] relates to PPARg:RXRa DBDmut IVT, anti-RXR (DBD mutation: RXRa K156A/R161A, NR concentration 270 nM, RXRa partner concentration 90 nM). Summed up: as §1
Test [12] deals with PPARg:RXRa IVT, anti-PPARg (NR concentration 270 nM, RXRa partner concentration 90 nM). Summed up: as §1
In test [13] the test system is PPARg DBDmut:RXRa IVT, anti-PPARg (DBD mutation: PPARg1 K132A/R137A, NR concentration 270 nM, RXRa partner concentration 90 nM). Summed up: as §1
Test [14] concerns PPARg DBDmut IVT, anti-PPARg (DBD mutation: PPARg1 K132A/R137A, NR concentration 270 nM). In short, it runs like this:
as §1

Test [15] deals with PPARg homodimer (NR concentration 180 nM). In short, it runs like this: as §1
The test system of test [16] is PXR:RXRa (NR concentration 270 nM, RXRa partner concentration 90 nM). In short, it runs like this: as §1
For test [17], the system named is PXR homodimer (NR concentration 270 nM). In short, it runs like this: as §1
The test system of test [18] is RARa:RXR (NR concentration 270 nM, RXRa partner concentration 90 nM). In short, it runs like this: as §1
Test [19] relates to RARa homodimer (NR concentration 270 nM). In short, it runs like this: as §1
Test [20] deals with RARb:RXRa (NR concentration 270 nM, RXRa partner concentration 90 nM). In short, it runs like this:
as §1

Consider TATGCTAGGTCAACGATGGTCAGCTAATCTGCTA, for which the PBM binding z-score in test [1] turned out to be 3.36; in test [2] it was 4.53; in test [3], 2.1; in test [4], 2.25; in test [5], 0.889; in test [6], 3.37. Besides, the PBM binding z-score in [7] stood at 2.89; in test [8] it was 2.78; in test [9], 0.716; in [10] it was 1.87; in test [11], 2.97; in test [12] it was 3.84. Moreover, the PBM binding z-score in [13] is 1.31; in [14], 1.14; in [15], 1.14; in [16], 1.77; in test [17] it was -0.438; in [18] it was 2.6. Moreover, the values for the PBM binding z-score in test [19] and in test [20] were -0.282 and 3.96, respectively.

Consider CCTACTGGGCCATTAGGTCATTGATATCAACGTT, for which the PBM binding z-score in test [1] was 1.06; in test [2], 0.977; in test [3] it was 0.832; in test [4] it was 1.24; in test [5], -0.52; in [6] it was 2.76. In addition, the PBM binding z-score is 3.46 in test [7]; 3.68 in test [8]; 1.32 in [9]; 3.03 in [10]; 5.31 in [11]; 5.88 in test [12]. Also, the PBM binding z-score in [13] is 0.577; in test [14], 0.445; in test [15] it was 1.02; in test [16], 1.13; in test [17], 0.202; in test [18] it was 1.72. The PBM binding z-score in test [19] was determined as 0.45; in [20], 2.09.

Take GCTCACGGGTCAAAGGTTATAGCATGAATAGAAT: the PBM binding z-score is 7.17 in test [1]; 5.69 in [2]; 0.496 in test [3]; 5.67 in test [4]; 0.379 in test [5]; 6.85 in test [6]. For the same sequence, the PBM binding z-score is 9.36 in test [7]; 8.27 in test [8]; 6.88 in test [9]; 8.29 in test [10]; 2.57 in test [11]; 4.03 in test [12]. Moreover, the PBM binding z-score in test [13] was 0.462; in test [14] it was 0.56; in test [15] it was 2.09; in test [16], 6.14; in [17], 0.22; in test [18], 8.47. Further, the values for the PBM binding z-score in test [19] and in test [20] were 0.284 and 4.46, respectively.

Consider CGAATTAGGTCATTGACAGGACAGTGAATAGTAA, for which the PBM binding z-score in [1] came to 4.67; in [2], 3.39; in test [3], 0.61; in test [4], 2.55; in [5], 0.269; in [6] it was 4.89. In addition, the PBM binding z-score in test [7] came out at 6.83; in test [8], 6.02; in [9], 3.62; in test [10], 5.68; in test [11], 8.21; in test [12] it was 7.99. In addition, the PBM binding z-score amounted to 4.24 in test [13]; 2.12 in [14]; 2.32 in test [15]; 1.77 in test [16]; 0.55 in test [17]; 2.57 in [18]. The PBM binding z-score in test [19] came out at 0.994; in test [20] it was 3.73.

On to CGTCCAAGGGCAGAGAGGTCAGTGAATGCCGAGT, for which the PBM binding z-score in test [1] was 1.75; in test [2] it was 1.84; in [3] it was 0.628; in test [4], 1.59; in [5], -0.506; in test [6], 2.5. Besides, the PBM binding z-score was 0.642 in test [7]; 1.19 in [8]; -0.361 in test [9]; 0.293 in test [10]; 0.812 in [11]; 1.16 in [12]. In addition, the PBM binding z-score was -1.66 in [13]; -1.28 in test [14]; 1.16 in test [15]; 3.43 in test [16]; 6.33 in [17]; 2.56 in test [18]. Moreover, the PBM binding z-score in test [19] is -0.0232; in test [20] it was 3.92.

In the case of TGAATGAGGATATAAGATCAGGGAACGTTGCAAA, the PBM binding z-score is 0.013 in test [1]; -0.248 in test [2]; -0.305 in test [3]; -0.404 in test [4]; -0.253 in test [5]; -0.127 in test [6]. Also, the PBM binding z-score was 0.623 in test [7]; 0.286 in [8]; 0.757 in test [9]; 0.775 in test [10]; -0.556 in test [11]; 0.057 in [12]. Besides, the PBM binding z-score in test [13] was 0.56; in test [14], 0.888; in test [15], 0.688; in [16] it was -0.114; in test [17], 0.099; in test [18] it was 0.0893. The PBM binding z-score in [19] was 0.416; in test [20] it was -0.402.

On to CCTATTGGGCCACGAAAGGTCATTGATTCAGTGA, for which the PBM binding z-score in [1] was 3.94; in test [2], 5.43; in [3] it was 5.04; in [4] it was 4.14; in test [5] it was 0.248; in [6], 4.6. Further, the PBM binding z-score is 2.92 in test [7]; 4.31 in test [8]; 1.71 in test [9]; 3.67 in test [10]; 4.26 in [11]; 4.09 in test [12]. Moreover, the PBM binding z-score in [13] is 0.172; in test [14] it was -0.271; in [15] it was 5.52; in test [16], 5.82; in test [17], 1.47; in [18], 5.93. In addition, the PBM binding z-score in test [19] is 2.11; in test [20], 4.13.
